Screening data: PubChem BioAssay, National Center for Advancing Translational Sciences (NCATS)
In the library only some 6.6% were active in any assay of this set; here they are far more common.
HepG2 tox – counter-screen for TGF-b inhibitors: cytotoxicity in HepG2 cells; HepG2 CAGA-GFP viability, ATP luminescence, 18 h; Potency, µM (series often up to 46.1 µM), without a hit: at the highest dose activity change, negative = cytotoxicity, actives largely listed as cytotoxic; 0.76% of 410,000 active
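HepG2 CAGA-GFP cells (1000/well, DMEM with 1% FBS) received compound, then TGF-beta at 500 pg/mL final, and were incubated 18 hours at 37 degrees C. Viability was read by CellTiter-Glo luminescence. Media-only wells were set as complete cell-killing and DMSO as no toxicity.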
HT1080 IDH1KD tx – toxicity to HT-1080 IDH1 knockdown cells (counter line) | Potency, µM (titrated, usually from 46.1 µM), without a hit: at the highest dose activity, negative = toxicity, hits mostly cytotoxic | AID 686971 | HT-1080 IDH1 knockdown viability, ATP luminescence, 48 h | 2% of 360,000 active;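 note: 0% = DMSO wells and -100% = cell-free medium wells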
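After a 2 h attachment period, IDH1KD HT-1080 cells took pin-transferred compound for 48 h at 37 °C; ATP-based luminescence after 10 min room-temperature reagent incubation reported viability.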
TGFb SMAD3 inh – TGF-b pathway inhibition. 1.2% of 410,000 active. HepG2 CAGA-GFP TGF-b/SMAD3 reporter, GFP fluorescence, 18 h; TGF-beta stimulated, 500 pg/mL final. AID 588855. Potency, µM (titrated, usually from 46.1 µM), for inactives: top-dose activity, negative = inhibition, actives largely listed as inhibitors; note: % is set by controls: 0 for no effect and ±100 for the full control effect; nearly all actives have a fitted effect of over 65% in size
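Using HEPG2 CAGA-GFP reporter cells at 1000 cells/well, we pinned test compounds, stimulated with recombinant TGF-beta (500 pg/mL final) and measured total well GFP after 18 h.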
KB-V1 cytotox – kills drug-selected multidrug resistant KB-V1 cells | 3.4% of 400,000 active | AID 1347076 | Potency, µM (series often up to 46.1 µM), usual class: cytotoxic | KB-V1 MDR cells viability, CellTiter-Glo, 72 h; note: % is set by controls: 0 for no effect and ±100 for the full control effect; nearly all actives have a fitted effect of over 60% in size
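qHTS viability screen in drug-selected KB-V1 MDR cells: 72 h compound treatment at 37 degrees C, ATP luminescence end point.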
HT1080-NT tox – kills 2HG-producing HT-1080-NT fibrosarcoma cells; Potency, µM (top dose mostly 46.1 µM), without a hit: at the highest dose activity, negative = less viability, most hits filed as cytotoxic; 1.6% of 360,000 active; AID 686970; HT-1080-NT fibrosarcoma viability, CellTiter-Glo ATP luminescence, 48 h;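 note: NT is the 2HG producing partner of a matched IDH1 knockdown line; 0% = DMSO-treated cells and -100% = media-only wells without cells; nearly all actives have a fitted effect of over 55% in size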
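Viability by CellTiter-Glo luminescence after 48 h compound exposure at 37C of HT-1080-NT cells (750/well, RPMI, 5% FBS). % activity scaled between DMSO wells and medium-only wells, then curve-fitted and categorized by curve class.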
KB-3-1 tox – KB-3-1 parental cell cytotoxicity; AID 1347075; 1.4% of 400,000 active; Potency, µM (highest dose often 46.1 µM), most hits filed as cytotoxic; KB-3-1 viability, CellTiter-Glo ATP luminescence, 72 h; note: % is set by controls: 0 for no effect and ±100 for the full control effect; nearly all actives have a fitted effect of over 60% in size
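Cytotoxicity measured as CellTiter-Glo luminescence after 72 h at 37 C. Compound titrations were pinned onto drug-naive KB-3-1 parental adenocarcinoma cells grown in DMEM with 10% FBS, and normalized data fitted to concentration-response curves.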
Numbers without * were called inactive; i = inactive; ? = inconclusive; / = no result given. Calls come from the whole dose curve; as a rule, active = well fitted curve in the direction sought with a large enough effect; inconclusive = small, poorly fitted or top-dose-only effect, or another doubt; inactive = no such curve, though single readings can be large; an effect the other way counts as inactive or inconclusive. Potency is the fitted concentration of half-maximal effect.

SMILES	HepG2 tox	HT1080 IDH1KD tx	TGFb SMAD3 inh	KB-V1 cytotox	HT1080-NT tox	KB-3-1 tox
CC1Cc2ccccc2N1C(=O)CSC1=NCCS1 (configuration not stated)	-10%	-5%	-17%	i	10%	i
Cc1ccnc(NC(=S)N2CCN(c3cccc(N(C)C)c3)CC2)c1	/	/	/	i	/	i
CCc1ccc(NC(=O)c2ccc3c(c2)N(Cc2ccc(C)cc2)CCS3)cc1	-13%	/	-2%	i	/	i
COc1ccc(Cl)cc1N(CC(=O)N1CCCC1)S(=O)(=O)c1ccc(C)cc1	2%	6%	9%	?	10%	i
CC(C)N(C(=O)CN(C#N)c1nc(N(C)C)nc(N(C)C)n1)c1ccccc1	10%	22%	-14%	6.5µM*	7%	i
Cc1c(Cl)cccc1NC(=O)Cn1nnc(C(=O)NCc2cccs2)c1N	-4%	-15%	1%	i	?	i
O=c1cc(N2CCCCC2)c(-c2ccccc2)nn1Cc1c(Cl)cccc1Cl	18µM*	16µM*	10µM*	?	18µM*	?
CC(C)CC(NS(=O)(=O)OCC(Cl)(Cl)Cl)c1ccccc1 (configuration not stated)	-103%	-26%	?	23µM*	?	i
COc1ccc(NC(=O)CC2C(=O)N(c3ccc(C)cc3)C(=O)N2Cc2cccnc2)cc1 (configuration not stated)	0%	/	1%	/	/	/
O=C(Nc1ccc2c(c1)OCO2)c1cc(-c2cccc(O)c2)on1	0%	12µM*	5%	i	23µM*	i
COC(=O)c1ccc([C@H]2Nc3ccc(S(=O)(=O)Nc4cccc(C)c4)cc3[C@H]3C=CC[C@H]32)cc1	-23%	/	6.3µM*	i	/	i
Cc1ccc(S(=O)(=O)Nc2ccc3c(c2)c(C(=O)OC(C)C)c(C)n3S(=O)(=O)c2ccc(C)cc2)cc1	0%	/	-2%	/	/	/
CCOc1ccc2nc(N3CCN(C(=O)c4ccc5c(c4)CCCC5)CC3)sc2c1	-32%	/	?	/	/	/
CCOc1cccc(C2C=C(c3ccc4c(c3)OCO4)NC(c3cccc(Br)c3)N2)c1O (configuration not stated)	-54%	/	?	?	/	?
COc1cc(OC)c2c(-c3cccc(-c4ccoc4)c3)cc(=O)oc2c1	-5%	?	?	i	?	i
O=C(Nc1cccc(Cl)c1)C1CCCN(S(=O)(=O)c2ccc(F)cc2)C1 (configuration not stated)	5%	?	?	6.5µM*	?	?
O=C1[C@@H](Oc2ccccc2)[C@@H](c2ccccc2)N1c1ccccc1	-2%	6%	7%	i	3%	i
Cc1ccc(S(=O)(=O)N2CCOCC2)cc1C(=O)OCC(=O)N1CCCCC1	-2%	1%	-3%	18µM*	-6%	i
CCOC(=O)c1c(C)nc2sc(C(=O)Nc3ccc(OC)cc3)c(N)c2c1-c1ccc(OC)cc1	-16%	?	0%	4.1µM*	?	5.8µM*
COc1ccc2c(c1)nc(-c1cccc(Br)c1)c(=O)n2C(c1ccccn1)c1nc2ccccc2[nH]1 (configuration not stated)	-4%	-13%	-32%	i	-5%	i
Cc1cccc2c1-c1sc(C(=O)NCCCN3CCN(c4ccccc4F)CC3)cc1CO2	-43%	/	4%	i	/	i
Cc1cc(C(=O)COC(=O)CC2Sc3ccccc3NC2=O)c(C)n1-c1cccc(C(F)(F)F)c1 (configuration not stated)	-15%	?	-29%	?	0%	i
O=[N+]([O-])c1ccccc1SNc1ccccc1	-29%	-9%	-2%	i	-8%	i
Cc1c(C(=O)N/N=C/c2ccccc2)[nH]c2ccc(Cl)cc12	-31%	15µM*	?	i	18µM*	?
O=C(NCc1ccccc1)C(c1ccccc1)N(Cc1ccc2c(c1)OCO2)C(=O)Cc1cccs1 (configuration not stated)	-7%	-28%	-12%	13µM*	-18%	i
SMILES	HepG2 tox	HT1080 IDH1KD tx	TGFb SMAD3 inh	KB-V1 cytotox	HT1080-NT tox	KB-3-1 tox
c1nc(SSc2ncnc3nc[nH]c23)c2[nH]cnc2n1	-65%	1.3µM*	0%	2.3µM*	2.3µM*	5.2µM*
Cc1ccc(NC(=O)c2ccc(S(=O)(=O)N3CCOCC3)cc2)nc1	-8%	-2%	29%	16µM*	2%	i
CC(=O)N1CCc2c(sc3c2c(=O)n(-c2ccccc2C)c(=O)n3CC(=O)Nc2ccccc2)C1	-19%	/	-18%	i	/	i
Cc1ccc(CSc2ncc(Cl)c(C(=O)Nc3nnc(C)s3)n2)cc1	12%	/	6%	i	/	i
CCCCC(=O)OC1=C(C(=O)c2ccccc2)N(C)S(=O)(=O)c2ccccc21	-31%	/	18µM*	i	/	?
COc1cc(Cl)c(S(=O)(=O)N2CCCC2)cc1Cl	-15%	-4%	-2%	i	-12%	i
Cc1ccc(C(=O)Nc2cccc(C(=O)NCc3ccco3)c2)cc1	-10%	?	-27%	i	-26%	3.3µM*
CNC(=O)NC(=O)C(C)OC(=O)c1oc2ccccc2c1CSc1ccc(Cl)cc1 (configuration not stated)	-2%	25%	1%	i	21%	i
COc1ccc(C)cc1NC(=O)C1CCCN1C(=O)OCc1ccccc1 (configuration not stated)	3%	-1%	8%	i	3%	i
CCCCOc1ccc(-c2nnn(CC(=O)NCCc3c[nH]c4ccccc34)n2)cc1	-45%	-1%	?	16µM*	-1%	i
Cc1cccc(NC(=O)COc2cccc3c2CCN(Cc2ccccc2)C3=O)c1C	2%	3%	-3%	9.2µM*	4%	i
CC(=O)N1CCc2c(sc3nc(SCC(C)C)n(-c4ccc(C)c(Cl)c4)c(=O)c23)C1	11µM*	/	?	i	/	i
Cc1ccc(S(=O)(=O)c2nc(-c3ccccc3Cl)oc2N(C)C)cc1	-6%	?	-12%	10µM*	?	18µM*
COc1ccccc1OCCCn1c(=O)sc2ccccc21	2%	0%	1%	15µM*	6%	i
O=C(O)c1cccc(Nc2nc3ccccc3nc2NS(=O)(=O)c2ccc(F)cc2)c1	11%	-1%	12%	?	-2%	i
Cc1nc(-c2ccccc2)nc2[nH]c(C(C)C)cc(=O)c12	-4%	8%	5%	?	-17%	i
Cc1ncc(CN2CCC(C(=O)Nc3ccc(-n4cccn4)cc3)CC2)s1	-2%	12%	-6%	/	-4%	/
